This is an account of results in PubChem BioAssay (NCI).

Holding throughout (test): NCI-60 one-dose screen, 48 h (100 = growth as untreated, 0 = no growth, -100 = all killed)
One experiment concerns HCT-15 colon. Particulars: 10 µM unless noted.
A further experiment concerns HT29 colon. The settings on record: 10 µM unless noted.
The test system of another experiment is SNB-19 CNS. Particulars: 10 µM unless noted.
For a further experiment, the system named is U251 CNS. Particulars: 10 µM unless noted.
The subject of a further experiment is PC-3 prostate. The settings on record: 10 µM unless noted.
A further experiment deals with SK-MEL-5 melanoma. The settings on record: 10 µM unless noted.
The subject of a further experiment is UACC-62 melanoma. The settings on record: 10 µM unless noted.
The test system of another experiment is LOX IMVI melanoma. Particulars: 10 µM unless noted.
The next experiment concerns SK-MEL-28 melanoma. Particulars: 10 µM unless noted.
The test system of the next experiment is SK-MEL-2 melanoma. The settings on record: 10 µM unless noted.
The subject of a further experiment is SN12C renal. Particulars: 10 µM unless noted.
A further experiment concerns UO-31 renal. Particulars: 10 µM unless noted.
The subject of another experiment is TK-10 renal. Particulars: 10 µM unless noted.
The next experiment relates to ACHN renal. Particulars: 10 µM unless noted.
Another experiment concerns CAKI-1 renal. Particulars: 10 µM unless noted.
Another experiment concerns A498 renal. Particulars: 10 µM unless noted.
The next experiment concerns MOLT-4 leukemia. Particulars: 10 µM unless noted.
The subject of a further experiment is EKVX NSCLC. The settings on record: 10 µM.
A further experiment has as its system CCRF-CEM leukemia. The settings on record: 10 µM.
Another experiment relates to SNB-75 CNS. The settings on record: 10 µM unless noted.

About 83,000 compounds went through this panel and 20% of them were active in at least one assay; those are over-represented in the sample as a whole.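 Single-dose data. Exposure time 48 hours. Values below 10 considered active.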 Values without a mark were called inactive. Calls of active or inactive are those of the source.

On to `CC(C)OCC1CO1` (centres undefined), for which the growth in the experiment on HCT-15 colon was 100%; with HT29 colon it was 103%; in the experiment on SNB-19 CNS it was 99.7%; in the experiment on U251 CNS, 102%; with PC-3 prostate it was 106%; in the experiment on SK-MEL-5 melanoma, 108%. In addition, the growth in the experiment on UACC-62 melanoma is 98.9%; in the experiment on LOX IMVI melanoma, 113%; in the experiment on SK-MEL-28 melanoma it was 110%; in the experiment on SK-MEL-2 melanoma, 123%; in the experiment with SN12C renal, 109%; in the experiment on UO-31 renal it was 95.8%. Besides, the growth was 107% in the experiment on TK-10 renal; 98.7% in the experiment on ACHN renal; 97.9% in the experiment with CAKI-1 renal; 117% with A498 renal; 110% in the experiment on MOLT-4 leukemia.
With `COc1cc2cn3c4ccc(O)cc4[nH]c(=O)c3c2cc1OC`, the growth in the experiment with HCT-15 colon was 23.3%; with HT29 colon, -70.2% (active); in the experiment with SNB-19 CNS, 30.9%; in the experiment with U251 CNS, 12%; in the experiment on PC-3 prostate, 66.4%; in the experiment with SK-MEL-5 melanoma, -90.7% (active). Also, the growth in the experiment with UACC-62 melanoma is -9.19% (active); in the experiment on LOX IMVI melanoma, 0.607% (active); in the experiment with SK-MEL-28 melanoma, 11.5%; in the experiment on EKVX NSCLC it was 18.4%; in the experiment on SN12C renal, 37%; in the experiment with TK-10 renal, -22.6% (active). Also, the growth in the experiment with ACHN renal is -26% (active); in the experiment on CAKI-1 renal, -51.7% (active); in the experiment with A498 renal it was -20.6% (active); in the experiment on CCRF-CEM leukemia it was 5.83% (active); with MOLT-4 leukemia, -9.94% (active).
For the compound `C=CN(C)S(C)(=O)=O`, the growth was 72.1% in the experiment with HT29 colon; 32.6% with SNB-75 CNS; 50.1% in the experiment on SNB-19 CNS; 19.2% with U251 CNS; 16.9% in the experiment on PC-3 prostate; 12.1% in the experiment on SK-MEL-5 melanoma. Also, the growth is 43% in the experiment with UACC-62 melanoma; 29.7% in the experiment on LOX IMVI melanoma; 38.7% in the experiment on SK-MEL-28 melanoma; -8.09% (active) in the experiment on SK-MEL-2 melanoma; 42.5% in the experiment on SN12C renal; 18.2% in the experiment with UO-31 renal. For the same compound, the growth with TK-10 renal is 53.2%; in the experiment on ACHN renal, 39.5%; in the experiment with CAKI-1 renal it was -7.94% (active); in the experiment on A498 renal, 105%; with CCRF-CEM leukemia it was 16.9%; in the experiment on MOLT-4 leukemia, 30.1%.
With `COc1ccc2cn3c4ccc(O)cc4[nH]c(=O)c3c2c1`, the growth with HCT-15 colon was 17.8%; with HT29 colon it was -89.2% (active); in the experiment on SNB-19 CNS, 19.7%; in the experiment on U251 CNS, 5% (active); in the experiment with SK-MEL-5 melanoma it was 10.9%; in the experiment on UACC-62 melanoma, 34.9%. Besides, the growth in the experiment on LOX IMVI melanoma is 24.4%; with SK-MEL-28 melanoma, 24.8%; in the experiment on EKVX NSCLC, 39%; with SN12C renal, 51.7%; in the experiment with UO-31 renal, 23.6%; in the experiment with TK-10 renal it was -2.48% (active). Besides, the growth in the experiment with ACHN renal was 28.3%; in the experiment with CAKI-1 renal it was 16.9%; with A498 renal, 24.5%; in the experiment on CCRF-CEM leukemia it was 29.2%; in the experiment with MOLT-4 leukemia, 15.2%.
Turning to `O=C(/C=C\c1ccc(NCc2ccc(C(=O)O)cc2)cc1)CCl`, the growth with HCT-15 colon was 72.4%; with HT29 colon, 84.9%; in the experiment on SNB-19 CNS, 96.7%; with PC-3 prostate, 96.2%; in the experiment with SK-MEL-5 melanoma, 100%; in the experiment with UACC-62 melanoma it was 84.2%. The growth in the experiment on LOX IMVI melanoma was 5.63% (active); in the experiment on SK-MEL-28 melanoma it was 104%; in the experiment with SK-MEL-2 melanoma, 97%; in the experiment on SN12C renal, 79.7%; with UO-31 renal, 78.6%; in the experiment with TK-10 renal, 93.4%. Moreover, the growth in the experiment on ACHN renal is 93.3%; in the experiment on CAKI-1 renal, 105%; with A498 renal it was 55.6%; in the experiment on CCRF-CEM leukemia, -8.72% (active); in the experiment with MOLT-4 leukemia it was 6.28% (active).
`COc1cccc(-c2cc(-c3cc4ccccc4oc3=O)nc(N)n2)c1`: the growth in the experiment with HCT-15 colon was 107%; in the experiment on HT29 colon, 117%; with SNB-19 CNS, 106%; in the experiment on PC-3 prostate it was 89.3%; in the experiment with SK-MEL-5 melanoma it was 95%; in the experiment on UACC-62 melanoma, 104%. In addition, the growth with LOX IMVI melanoma was 95.4%; with SK-MEL-28 melanoma, 91.7%; in the experiment with EKVX NSCLC, 99.2%; in the experiment with SN12C renal, 98.6%; in the experiment with UO-31 renal, 55.8%; with TK-10 renal it was 74.5%. In addition, the growth in the experiment on ACHN renal is 98.3%; in the experiment on CAKI-1 renal it was 111%; in the experiment with A498 renal it was 127%; with MOLT-4 leukemia, 91.4%.
On to `Cc1ccc([C@@H]2C[C@H](O)Cc3ccccc3N2)s1`, for which the growth with HCT-15 colon was 94.1%; in the experiment on HT29 colon, 117%; with SNB-19 CNS, 120%; in the experiment with U251 CNS it was 99.6%; with PC-3 prostate it was 92%; in the experiment with SK-MEL-5 melanoma it was 105%. The growth in the experiment with UACC-62 melanoma is 117%; in the experiment on LOX IMVI melanoma, 101%; in the experiment with SK-MEL-28 melanoma it was 116%; in the experiment with SK-MEL-2 melanoma it was 141%; in the experiment with EKVX NSCLC it was 97.6%; in the experiment on UO-31 renal, 94.5%. In addition, the growth with TK-10 renal is 119%; in the experiment on ACHN renal it was 104%; with CAKI-1 renal, 94.8%; with A498 renal, 91.2%; in the experiment with CCRF-CEM leukemia, 105%; with MOLT-4 leukemia, 95.7%.
In the case of `CC(=O)CC(=O)OC/C=C(/C)CCC=C(C)C`, the growth in the experiment on HCT-15 colon was 102%; in the experiment with HT29 colon it was 108%; with SNB-19 CNS, 107%; with U251 CNS it was 104%; in the experiment with PC-3 prostate it was 111%; with SK-MEL-5 melanoma, 99.6%. Also, the growth with UACC-62 melanoma is 97.9%; in the experiment with LOX IMVI melanoma, 97.7%; in the experiment with SK-MEL-28 melanoma it was 113%; in the experiment on SK-MEL-2 melanoma, 126%; with SN12C renal it was 94.5%; with UO-31 renal, 102%. Besides, the growth is 108% in the experiment with TK-10 renal; 102% in the experiment with ACHN renal; 117% in the experiment on A498 renal; 116% in the experiment on CCRF-CEM leukemia; 94.7% in the experiment on MOLT-4 leukemia.
As for `COc1cc(-c2nn(-c3ccc(NC(=O)c4ccc(Cl)c(Cl)c4)cc3)cc2-c2ccncc2)ccc1Cl`, the growth in the experiment on HCT-15 colon is 10.9%; in the experiment on HT29 colon, -14.7% (active); in the experiment with SNB-19 CNS, 85.9%; in the experiment with U251 CNS, 48.7%; with PC-3 prostate, 68.6%; in the experiment with SK-MEL-5 melanoma, 64.8%. Further, the growth in the experiment with UACC-62 melanoma is 64.4%; in the experiment on LOX IMVI melanoma, 35.9%; in the experiment on SK-MEL-28 melanoma, 67.8%; with EKVX NSCLC, 73%; with SN12C renal, 79.4%; with UO-31 renal it was 36.3%. In addition, the growth in the experiment on TK-10 renal was 17.2%; in the experiment with ACHN renal, 74.1%; with CAKI-1 renal, 44.4%; in the experiment on A498 renal, 81.4%; with MOLT-4 leukemia it was 28.7%.
